Screening results: PubChem, Broad Institute
Pf Dd2 inh: P. falciparum Dd2 growth inhibition; activity change, % at 10 µM; actives 2.3% (n = 94,000); SYBR Green, 72 h; stronger effect = lower value; AID 1159554; in the data active = activity change below about -80%; inconclusive = no clear call, values can overlap the other calls
C diff growth: inhibitors of Clostridium difficile growth. AID 1259249. Clostridium difficile clinical isolate growth, OD600, 24 h; stronger effect = lower value. actives 0.25% (n = 86,000). growth activity, negative = inhibition, % at 16 µg/mL (by protocol);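 active = mean growth activity at or below -80% and every replicate also at or below -80%; inconclusive = mean at or below -80% but some replicate above -80%; inactive = mean growth activity above -80%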;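 note: 0% = DMSO wells and -100% = levofloxacin 16 µg/mL wells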
T cruzi growth-1: inhibitors of T. cruzi proliferation | T. cruzi beta-gal in NIH3T3, GalScreen luminescence, 90 h | inhibition, % at 8.34 µM | actives 5.9% (n = 77,000) | AID 624255;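 active = mean inhibition above about 93%, with at least 55% of replicates each passing it, limit read from the data, passing the limit was not always enough; inconclusive = only one of those two conditions holds; inactive = neither condition holds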
T cruzi growth-2: inhibitors of T. cruzi proliferation | AID 651739 | actives 72% (n = 5,600) | T. cruzi beta-gal in NIH3T3, GalScreen luminescence, 90 h | inhibition, % at 8.35 µM | shares compounds with T cruzi growth-1;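 active = mean replicate inhibition above about 95% and at least 55% of replicates individually reaching it, limit read from the data; inconclusive = only one of the two criteria is met; inactive = neither criterion is met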
T cruzi growth-3: blocks T. cruzi growth in NIH3T3 host cells; T. cruzi beta-gal in NIH3T3, GalScreen luminescence, 90 h; inhibition, % at 2.09 µM; shares compounds with T cruzi growth-1; actives 21% (n = 5,600); AID 651740;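 active = mean inhibition above about 95%, with at least 55% of replicates also reaching it, limit read from the data; inconclusive = meets just one of the two conditions; inactive = meets neither condition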;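 note: plate controls were neutral control median for no effect and positive control median for full effect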
3T3 cytotox: cytotoxicity in mouse NIH/3T3 fibroblasts | shares compounds with T cruzi growth-1 | NIH/3T3 viability, CellTiter-Glo ATP luminescence, 90 h | cytotoxicity (signal decrease), % at 8.35 µM | actives 14% (n = 5,600);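 active = mean signal decrease across replicates above about 35% based on untreated-well scatter, with enough replicates individually passing, limit read from the data; inconclusive = no rule stated though some were filed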;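 note: 0% = median of neutral control wells and 100% = median of positive control wells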
NIH3T3 tox 2: kills mouse NIH/3T3 fibroblasts; shares compounds with T cruzi growth-1; NIH/3T3 viability, CellTiter-Glo ATP luminescence, 90 h; inhibition, % at 24.9 µM; actives 56% (n = 5,600);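 active = mean loss of cell viability signal at or above a set limit, and enough replicates individually reaching it; inconclusive = meets only the mean limit or only the replicate share; inactive = meets neither condition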;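 note: 0% = median of neutral control wells and 100% = median of positive control wells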
An asterisk follows results filed as active; ! = a repeat was not active. Shown are actives, neighbours in structure and some others; about 6.7% of the full set was active somewhere.

CCCC#Cc1ccc2c(c1)O[C@@H](CN(C)Cc1ccc3c(c1)OCO3)[C@@H](C)CN([C@@H](C)CO)S2(=O)=O was read as Pf Dd2 inh -75.0, C diff growth 11.1, T cruzi growth-1 126.3*, T cruzi growth-2 88.7, T cruzi growth-3 102.5*, 3T3 cytotox 29.3 and NIH3T3 tox 2 104.5*.
C[C@H](CO)N1C[C@H](C)[C@H](CN(C)Cc2ccc(C(=O)O)cc2)OCCCC[C@H](C)Oc2ccc(NC(=O)C3CCCCC3)cc2C1=O was read as Pf Dd2 inh 14.9, C diff growth 1.8 and T cruzi growth-1 17.5.
`COCC(=O)Nc1ccc2c(c1)C(=O)N(C)[C@H]1CC[C@H](CC(=O)NCc3cccc(F)c3)O[C@H]1CO2` gave Pf Dd2 inh 3.5, C diff growth 2.1 and T cruzi growth-1 37.8.
For OC[C@@H]1[C@H](c2ccc(C#CC3CCCC3)cc2)[C@H]2CN(CCC(F)(F)F)CCCCN12 the results were Pf Dd2 inh inconclusive, C diff growth 52.9, T cruzi growth-1 101.2*, T cruzi growth-2 88.9, T cruzi growth-3 109.2*, 3T3 cytotox 58.0* and NIH3T3 tox 2 105.0*.
Screening CO[C@H]1CC[C@@H]2CCN(C)C(=O)[C@@H](C)[C@@H](OC)CN(C)C(=O)c3cccc(C#N)c3OC[C@@H]1O2 returned Pf Dd2 inh 14.8 and T cruzi growth-1 -27.9.
For C[C@@H]1CN([C@H](C)CO)C(=O)c2cccc(NS(C)(=O)=O)c2O[C@@H]1CN(C)S(=O)(=O)c1ccc(F)cc1 the results were Pf Dd2 inh 25.3 and T cruzi growth-1 -63.3.
For O=C(NC[C@H]1N[C@@H](CO)[C@H]1c1ccc(-c2ccccc2)cc1)c1ccccc1F the results were Pf Dd2 inh -32.3, C diff growth 3.5 and T cruzi growth-1 75.5.
For COc1ccccc1-c1cn(CC[C@H]2CC[C@H](NC(=O)C3CC3)[C@@H](CO)O2)nn1 the results were Pf Dd2 inh -4.9 and C diff growth 4.0.
Screening COc1ccccc1S(=O)(=O)N[C@@H]1C=C[C@H](CC(=O)N2CCCCC2)O[C@@H]1CO returned Pf Dd2 inh -30.7 and T cruzi growth-1 7.8.
COc1ccc(-c2ccc([C@@H]3[C@H]4CN(C(=O)c5ccc6c(c5)OCO6)CCCCN4[C@H]3CO)cc2)cc1 was read as Pf Dd2 inh -46.5, C diff growth -2.8, T cruzi growth-1 112.4*, T cruzi growth-2 100.7*, T cruzi growth-3 82.3, 3T3 cytotox 22.8 and NIH3T3 tox 2 104.5*.
For Cc1ccc(S(=O)(=O)Nc2ccc3c(c2)C(=O)N([C@H](C)CO)C[C@@H](C)[C@H](CN(C)Cc2ccncc2)O3)cc1 the results were Pf Dd2 inh -7.6, C diff growth -1.7 and T cruzi growth-1 3.6.
For O=C(CN1CCOCC1)N1CCCCN2[C@H](CO)[C@H](c3ccc(C#Cc4ccccc4)cc3)[C@H]2C1 the results were Pf Dd2 inh -11.2, C diff growth -1.5, T cruzi growth-1 98.0*, T cruzi growth-2 96.1*, T cruzi growth-3 25.1, 3T3 cytotox 11.2 and NIH3T3 tox 2 67.5*.
`COc1ccc(CNC(=O)C[C@H]2C[C@@H]3c4cc(NC(=O)C5CCC5)ccc4O[C@@H]3[C@H](CO)O2)cc1` gave Pf Dd2 inh -28.2, C diff growth 4.0, T cruzi growth-1 164.5*, T cruzi growth-2 10.7, T cruzi growth-3 9.0, 3T3 cytotox 1.6 and NIH3T3 tox 2 -5.5.
Screening O=C(NC[C@@H]1[C@H](c2ccccc2)[C@H](CO)N1C(=O)Cc1cccnc1)C1CC1 returned Pf Dd2 inh -0.7, C diff growth 14.6 and T cruzi growth-1 -6.6.
O=C(C1CC1)N1CC[C@@H]2[C@H](CO)Nc3ccc(C4=CCCCC4)cc3[C@@H]21 was read as Pf Dd2 inh -43.5 and C diff growth 1.2.
`C[C@H]1CN([C@@H](C)CO)S(=O)(=O)c2ccc(/C=C/c3ccccc3)cc2O[C@@H]1CN(C)C(=O)NC1CCCC1` gave Pf Dd2 inh -26.9, C diff growth -2.4, T cruzi growth-1 99.1*, T cruzi growth-2 inconclusive, T cruzi growth-3 56.2, 3T3 cytotox -1.5 and NIH3T3 tox 2 96.0*.
For C[C@@H]1CCCCO[C@@H](CN(C)C(=O)Nc2ccc3c(c2)OCO3)[C@@H](C)CN([C@H](C)CO)C(=O)c2cc(N(C)C)ccc2O1 the results were Pf Dd2 inh -6.2, C diff growth 5.0, T cruzi growth-1 95.9*!, T cruzi growth-2 40.7, T cruzi growth-3 -7.6, 3T3 cytotox -9.6 and NIH3T3 tox 2 -8.7.
`O=C(C[C@@H]1CC[C@H]2[C@@H](COC[C@@H](O)CN2S(=O)(=O)c2ccccc2)O1)NCCN1CCCCC1` gave C diff growth -0.9 and T cruzi growth-1 66.2.
`C[C@@H]1CCCCO[C@@H](CN(C)S(=O)(=O)c2ccc(Cl)cc2)[C@@H](C)CN([C@H](C)CO)C(=O)c2cc(NS(=O)(=O)c3ccc(F)cc3)ccc2O1` gave Pf Dd2 inh -38.2, C diff growth 4.0 and T cruzi growth-1 68.5.
Screening O=C(c1ccc2c(c1)OCO2)N1CCCCN2[C@@H](CO)[C@@H](c3ccc(-c4ccccc4)cc3)[C@@H]2C1 returned Pf Dd2 inh -11.0, C diff growth 53.5, T cruzi growth-1 103.6*, T cruzi growth-2 99.8*, T cruzi growth-3 67.0, 3T3 cytotox inconclusive and NIH3T3 tox 2 101.7*.
Screening O=C(C[C@H]1CC[C@@H](NC(=O)Nc2ccc(C(F)(F)F)cc2)[C@H](CO)O1)NCCN1CCCC1 returned Pf Dd2 inh -19.5 and T cruzi growth-1 -7.7.
C[C@H]1CN([C@@H](C)CO)C(=O)c2cc(NC(=O)Nc3cccc4ccccc34)ccc2O[C@H]1CN(C)Cc1ccc(C(=O)Nc2ccccc2N)cc1 was read as Pf Dd2 inh -36.5 and T cruzi growth-1 64.2.
